Several values for one entry are separate records, joined by “and”; a condition that tells them apart may be missing. Identical values can stand only once. Activity calls are given as the source filed them. The calls were made as follows: active = hit-call score of the fitted dose curve at least 0.9, where 1 is the maximum; inactive = score below 0.9.

Read-out in this assay: TIMP metallopeptidase inhibitor 2 (TIMP2), TIMP2 (gene 7077)
Nature of the assay: BSK_KF3CT_TIMP2: BioMAP Diversity Plus: KF3CT Assay for TIMP metallopeptidase inhibitor 2 (TIMP2) Biomarker Activity (AID 2283071). The note with it: primary human keratinocytes with fibroblasts; actives raise or lower the signal. The procedure: BSK_KF3CT is a cell-based, multiplexed-readout assay that uses keratinocytes and foreskin fibroblasts, a human skin primary cell co-culture, with measurements taken at 24 hours after chemical dosing in a 96-well plate.BSK_KF3CT_TIMP2 is an assay component measured in the BSK_KF3CT assay. It measures TIMP-2 antibody related to regulation of gene expression using ELISA technology.Data from the assay component BSK_KF3CT_TIMP2 was analyzed into 1 assay endpoint. This assay endpoint, BSK_KF3CT_TIMP2, was analyzed with bidirectional fitting relative to DMSO as the negative control and baseline of activity. Using a type of binding reporter, gain or loss-of-signal activity can be used to understand changes in the signaling as they relate to the gene TIMP2. Furthermore, this assay endpoint can be referred to as a primary readout, because this assay has produced multiple assay endpoints where this one serves a signaling function. To generalize the intended target to other relatable targets, this assay endpoint is annotated to the protease inhibitor intended target family, where the subfamily is metalloproteinase inhibitor.
The levels of cell surface (or secreted, indicated by the prefix "s") biomarker endpoints were measured by ELISA. Overt cytotoxicity to cells in confluent adherent cultures (all systems other than the BT system) was assessed by measuring total protein levels using sulforhodamine B (SRB) staining in parallel cultures at the time of biomarker measurements, indicated as SRB endpoints. For proliferation assays for adherent cell types, individual cell types are cultured at sub-confluence and relative cell numbers quantified by SRB staining at time points optimized for each system (48 h: 3C and CASM3C systems; 72 h: BT and HDF3CGF systems; 96 h: SAg system). SRB was performed by staining cells with 0.1% SRB after fixation with 10% TCA and reading wells at 560 nm.Viability and proliferation of PBMC (T cells) was quantified by Alamar Blue reduction for the SAg and BT systems. For PBMC viability (referred to as PBMC Cytotoxicity within the assay endpoint names), cells were plated (75,000/well in a 96-well plate) and then chemical samples added for 1 h before addition of activators, SEB and TSST-1 (20 ng/mL final concentration each). Cells were incubated for 90 h. Then, Alamar Blue (20 uL/well) (Invitrogen, Cat DAL1100) was added for 6 h, and the plates were read with a fluorescence microplate reader at 546/580 nm (excitation/emission). For PBMC proliferation, cells were plated and activated as above but incubated for only 16 h prior to addition of Alamar Blue. Plates were read after 6 h.
On to `N[C@@H](Cc1cc(I)c(Oc2ccc(O)c(I)c2)c(I)c1)C(=O)O`, for which the outcome was inactive. Still for that read-out and setting: as for `COC(=O)c1c(Cl)nn(C)c1S(=O)(=O)NC(=O)Nc1nc(OC)cc(OC)n1`, the entry is “inactive”; as for `c1ccc(Nc2ccccc2)cc1`, “inactive”. Same read-out and setting: as for `OB(O)O`, the entry is “inactive”. Turning to `O=C(c1ccccc1)C1CCCCC1`, the outcome was inactive. As for `CCCCOC(=O)[C@@H](C)Oc1ccc(Oc2ccc(C(F)(F)F)cn2)cc1`, the result was inactive. Same read-out and setting: as for `Cc1nn(C)c(Oc2ccccc2)c1C=NOCc1ccc(C(=O)OC(C)(C)C)cc1`, the entry is “inactive”. `Oc1ccc(C(c2ccc(O)cc2)C(Cl)(Cl)Cl)cc1`: the AC50 is 20.7 µM (active).

As to `O=C(Nc1ccc([N+](=O)[O-])cc1Cl)c1cc(Cl)ccc1O`, the AC50 was 0.436 µM (active). In the case of `O=C(O)c1ccccc1`, the outcome was inactive. Regarding `CC(C)(c1ccc(O)cc1)c1ccc(O)cc1`, the result was inactive. On the same count and under the same terms, as for `CCSC(=O)N(CC(C)C)CC(C)C`, the entry is “inactive”; as for `COC(=O)c1ccccc1C(=O)O`, “inactive”; as for `C=CCOC(Cn1ccnc1)c1ccc(Cl)cc1Cl` (stereo not given), “inactive”. Take `COC(=O)c1ccccc1S(=O)(=O)NC(=O)Nc1nc(OC(F)F)cc(OC(F)F)n1`: the outcome was inactive.

For the molecule `CCOC(=O)NCCOc1ccc(Oc2ccccc2)cc1`, the result was inactive.

On to `CCCCCOC(=O)COc1cc(N2C(=O)C3=C(CCCC3)C2=O)c(F)cc1Cl`, for which the AC50 is 13.4 µM (active).

Take `CC(C)CCCCCCc1ccc(O)cc1`: the AC50 is 6.18 µM (active). As for `CCCN(CCC)C(=O)SCC`, the outcome was inactive. `CCCCCCC(C)OC(=O)COc1nc(F)c(Cl)c(N)c1Cl` (stereo not given): the AC50 was 31.6 µM (active). As to `COCCO`, the result was inactive. Same read-out and setting: as for `COC(=O)CSc1cc(N=c2sc(=O)n3n2CCCC3)c(F)cc1Cl`, the entry is “inactive”. On the same count and under the same terms, as for `C[C@]12CC[C@@H]3c4ccc(O)cc4C[C@@H](CCCCCCCCCS(=O)CCCC(F)(F)C(F)(F)F)[C@H]3[C@@H]1CC[C@@H]2O` (stereo not given in full), the entry is “inactive”; as for `CCCCC(CC)COC(=O)c1ccccc1C(=O)O` (stereo not given), “inactive”; as for `CCCCOCCOCCOCc1cc2c(cc1CCC)OCO2`, “inactive”. Still for that read-out and setting: as for `COc1nc(C)nc(NC(=O)NS(=O)(=O)c2ccccc2OCCCl)n1`, the entry is “inactive”; as for `CCN(CC)C(=O)c1cccc(C)c1`, “inactive”; as for `CN(C)C(=O)Nc1ccc(Cl)c(Cl)c1`, “inactive”. Regarding `C[C@]12C[C@H](O)[C@H]3[C@@H](CCC4=CC(=O)CC[C@@]43C)[C@@H]1CC[C@@H]2C(=O)CO`, the result was inactive. Still for that read-out and setting: as for `O=C(O)C1(C(=O)Nc2ccc(Cl)cc2Cl)CC1`, the entry is “inactive”; as for `CCNc1nc(N)nc(Cl)n1`, “inactive”; as for `CC1(C)C(C=C(Cl)Cl)C1C(=O)OCc1cccc(Oc2ccccc2)c1` (stereo not given), “inactive”.

In the case of `CCOC(=O)COc1cc(-n2ncc(C(F)(F)F)c(C)c2=O)c(F)cc1Cl`, the outcome was inactive. The same measure, in the same setting: as for `C#C[C@]1(O)CC[C@H]2[C@@H]3CCC4=CC(=O)CC[C@@H]4[C@H]3CC[C@@]21CC`, the entry is “inactive”; as for `CCN(Cc1c(F)cccc1Cl)c1c([N+](=O)[O-])cc(C(F)(F)F)cc1[N+](=O)[O-]`, “inactive”. For `CCCOC(=O)c1ccc(C(=O)OCCC)nc1`, the outcome was inactive. On the same count and under the same terms, as for `CC(=O)[C@H]1CC[C@H]2[C@@H]3CCC4=CC(=O)CC[C@]4(C)[C@H]3CC[C@]12C`, the entry is “inactive”; as for `COC(=O)c1ccc(I)cc1S(=O)(=O)NC(=O)Nc1nc(C)nc(OC)n1`, “inactive”.

On to `N#CSCSc1nc2ccccc2s1`, for which the AC50 was 4.19 µM (active) and 10.2 µM (active). `CCCN(CCC)c1c([N+](=O)[O-])cc(C(F)(F)F)c(N)c1[N+](=O)[O-]`: the AC50 was 30.6 µM (active).

By AC50 is commonly meant the concentration giving half of the maximal activity seen.

(Values after PubChem BioAssay (EPA / NIEHS).)
